Data on 101 compounds can be found in PubChem BioAssay AID862 (The Scripps Research Institute Molecular Screening Center, 2007).

In all, about 190,000 compounds went through this assay and about 1,700 (0.89%) were called active. For the sample, actives were picked, then their nearest neighbours and some compounds at random. Values without a mark were called inactive.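 How the source made its calls: active means inhibition above the mean inhibition across all screened compounds plus 3 SD (cut at about 44% in these data); inactive means the rest.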

The nature of this assay: IL-6 driven STAT3 reporter inhibitors, primary screen, U3A cells, luciferase, luminescence, MLSCN library (AID 862).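 Further: 0% = DMSO only wells and 100% = 100 µM nifuroxazide control wells.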 Particulars: IL-6 STAT3-luciferase reporter, at 5.5 µM, active compounds read high, host cell line lacks STAT1. On the technique in general: In a reporter assay the amount or activity of a reporter protein is the signal.
Take `COc1ccc2oc(-c3cccc(NC(=O)CSc4ccc(Cl)cc4)c3)nc2c1`: the inhibition is -4.6%.
With `O=C(/C=C/c1ccccc1[N+](=O)[O-])OC1CCCCC1=O` (stereo unspecified) the figure was 4.5%; with `Cc1cccc(C)c1Nc1nnc(SCC(=O)Nc2sccc2C#N)s1`, 6.5%.
As for `O=C(Nc1cccc(S(=O)(=O)N2CCCCC2)c1)c1ccc2c(c1)OCO2`, the inhibition was 11.4%.
With `CCOc1ncccc1C(=O)OCc1cn2cc(Cl)ccc2n1` the figure was 12.3%; with `Nc1ccc(Nc2ccccc2)cc1`, 18.1%.
Regarding `Cc1cccc(CSc2nnc(Cn3c(=O)sc4ccccc43)n2C)c1`, the inhibition was 5%.
With `O=C(Nc1ccc2nccnc2c1)c1ccco1` the figure was 14.3%.
On to `Fc1cccc2ncnc(OCc3ccccc3)c12`, for which the inhibition was 4.2%.
In the case of `COc1ccc(OCC(=O)Nc2nnc(-c3ccco3)s2)cc1` it was -12.3%; in that of `O=C(Nc1ccn(Cc2ccccc2)n1)c1n[nH]c([N+](=O)[O-])c1Cl`, 53.5% (active).
Turning to `COC(=O)Cc1ccc(OCC(=O)Nc2ccc(OC(F)(F)F)cc2)cc1`, the inhibition is -10.9%.
`CCOc1ccc(NS(=O)(=O)c2ccc(C)c(C(N)=O)c2)cc1`: the inhibition was 20.3%.
With `Cc1cc(C(=O)Cn2cnc3cc([N+](=O)[O-])ccc3c2=O)c(C)n1CC1CCCO1` (stereo unspecified) the figure was 8.2%; with `O=C(Nc1cccnc1)c1cccc(S(=O)(=O)N2CCCC2)c1`, 6.6%.
With `Cc1nc(CNS(=O)(=O)c2cccnc2)cs1` the figure was 5.7%; with `CCc1ccc(-n2c(SCc3cc(=O)n4cc(Br)ccc4n3)nc3[nH]ncc3c2=O)cc1`, 9.7%.
With `CC(C)N(C(=O)CSc1nc(COc2ccccc2)nc2ccccc12)C(C)C` the figure was 10.8%.
With `O=C(Nc1ccccc1Cc1ccccc1)c1ccc2c(c1)SC1=NS(=O)(=O)CCN12`, the inhibition is -8.5%.
As for `Cc1noc(C)c1COc1cccc(C(=O)Nc2cccnc2)c1`, the inhibition is 14.6%.
With `C(=N\Nc1ccc2ccccc2n1)/c1ccc2c(c1)OCO2` the figure was 91.2% (active); with `CCC(=O)OCCNc1nc(-c2ccccc2)nc2ccccc12`, 1.5%; with `N/C(=N\OC(=O)c1ccc2c(c1)OCO2)c1ccc(Br)cc1`, 9.8%.
With `CCOC(=O)/C(=N\Nc1ccccc1Cl)N(C)C1CCS(=O)(=O)C1` (stereo unspecified) the figure was 5.4%.
With `CCCOC1CCCN(Cc2cn(C)nc2-c2ccccc2F)C1` (stereo unspecified) the figure was 3.9%; with `O=C1NC(Nc2nc3ccccc3s2)(C(F)(F)F)C(=O)N1C1CCCCC1` (stereo unspecified), 48.9% (active); with `Cc1ccc(S(=O)(=O)N2CCN(CC(=O)N/N=C/c3cc([N+](=O)[O-])ccc3Cl)CC2)cc1`, -9.8%.
On to `O=C(NCCSCc1ccccc1)c1ccc(Cl)c(S(=O)(=O)N2CCOCC2)c1`, for which the inhibition was 21%.
With `Cc1ccc(OCC(=O)Nc2ccc(S(=O)(=O)Nc3ccccn3)cc2)cc1` the figure was 4.3%; with `CN1c2ccccc2-c2nc3ccccc3n2C1c1ccco1` (stereo unspecified), 14%.
With `COC(=O)c1c(C)oc2ccc(N(C(=O)Oc3ccccc3)S(=O)(=O)c3ccccc3)cc12` the figure was 5.2%.
With `N=c1n(CCc2ccccc2)c2ccccc2n1Cc1ccccc1F` the figure was 0.2%; with `CC(C)OCCCNc1ncnc2c1[nH]c1ccc(F)cc12`, 80.4% (active).
Turning to `CCN(/N=C/c1ccc(N(C)C)cc1)c1nc2ccccc2[nH]1`, the inhibition is 1.9%.
As to `Cc1ccc(N/C=C/C(=O)c2ccccc2)cc1C`, the inhibition is 52.2% (active).
As for `CCCCn1c(N)c(N(CC)C(=O)/C=C/c2ccco2)c(=O)[nH]c1=O`, the inhibition is -5.6%.
With `Cc1ccc2nc(-c3ccc(NC(=O)CN(C)S(=O)(=O)c4ccccc4)cc3)sc2c1` the figure was 49.8% (active); with `Cc1ccc(C2CCN(C(=S)Nc3cccc(Cl)c3)C2)cc1` (stereo unspecified), 0.7%; with `Cc1ccc(NC(=O)NNC(=O)c2sccc2-n2cccc2)cc1`, -2.5%.
In the case of `Cc1csc(=Nc2ccccc2)n1CCO` it was 5.8%; in that of `O=C(O)CCC(=O)Nc1nc2ccc([N+](=O)[O-])cc2s1`, 13.9%; in that of `COC(=O)c1nc2ccccc2s1`, -7.8%.
In the case of `O=C(CN1C2=NCCN2c2ccccc21)c1cccs1` it was 0%; in that of `c1c2c(cc3sc(N4CCCCC4)nc13)OCCO2`, 89.7% (active); in that of `CCc1cc(-c2n[nH]c(=S)n2CC(C)C)cs1`, 5%.
In the case of `COc1ccc(C(=O)Nc2ccc(-n3nncc3C(C)(C)C)cc2)cc1`, the inhibition is -0.3%.
With `CN(C)CCOCCOc1ccc(Cl)c2ccccc12` the figure was 9.5%; with `Cc1ccc(F)cc1NC(=O)Cc1nn(C)c(=O)c2ccccc12`, 56.3% (active).
With `COc1ccc(C(=O)Nc2ccc(CN3CCOCC3)cc2)cc1` the figure was -2.1%.
With `COc1cc(C(=O)NCc2ccc(-n3cccc3)cc2)cc(OC)c1OC`, the inhibition was 6.8%.
For the compound `Fc1cccc(CSc2nnc3ccc(-c4ccncc4)nn23)c1`, the inhibition was 9.1%.
With `O=C(Nc1ccc(NC(=O)c2cccs2)cn1)c1ccco1` the figure was 48.3% (active); with `CC1(C)C2CC=C(/C=N/NC(=O)c3ccc(Cl)cc3)C1C2` (stereo unspecified), -5.9%.
In the case of `COC(=O)COc1ccc(S(=O)(=O)Nc2ccc(NC(C)=O)cc2)cc1` it was -2%.
With `Cc1nc2ccccc2cc1OCc1ccc(F)cc1` the figure was 73% (active).
As for `O=C(NC1(C(F)(F)F)NC(=O)N(C2CCCCC2)C1=O)c1ccco1` (stereo unspecified), the inhibition was 12.1%.
With `N#Cc1nc(COc2ccc(-c3ccccc3)cc2)oc1NCc1cccnc1` the figure was 45.2% (active); with `O=C(NCc1ccccc1Cl)C1CCN(S(=O)(=O)N2CCOCC2)CC1`, 2.3%; with `O=C(Cc1ccccc1)N1CCN(S(=O)(=O)c2ccc([N+](=O)[O-])cc2)CC1`, -1.6%.
As to `COc1ccc(C(=O)/C=C/Nc2ccccn2)cc1`, the inhibition is 97.2% (active).
With `COC(=O)c1sc(NC(=O)c2csc3c2CCCC3)nc1C` the figure was -15.5%; with `Cc1ccc(CCCOC(=O)C[N+]2(C)CCCC2)cc1`, -9.5%; with `CC(=O)NCCc1nc2cc(NC(=O)c3ccccc3)ccc2n1C`, 15.8%.
In the case of `Cc1ccc2nc(-c3ccncc3)cc(C(=O)Nc3ccc4c(c3)OCCO4)c2c1` it was 26.4%; in that of `CN(C)S(=O)(=O)c1ccc(NC(=O)COC(=O)c2n[nH]c3ccccc23)cc1`, 49.3% (active); in that of `O=C(O)CSCC(=O)Nc1ccc(C(F)(F)F)cc1`, 6.5%.
In the case of `COc1ccc(NC(=O)c2cc3nc(-c4ccccc4)cc(C)n3n2)cc1OC` it was 17.9%; in that of `COc1ccc2nc(Nc3nc4cc5c(cc4s3)OCCO5)sc2c1`, 10.2%; in that of `C/C(CC(=O)Nc1cccc(C(F)(F)F)c1)=N\NC(=O)C(=O)NCC(C)C`, 0.3%.
Consider `COC(=O)c1c(NC(=O)CCCC(=O)O)sc2c1CCCCC2`, for which the inhibition was 22.2%.
With `O=C(NCc1cccnc1)c1nc(-c2cccs2)no1` the figure was 1.9%; with `O=S(=O)(NC1CC1)c1ccc2c3c(cccc13)CC2`, 11.9%.
With `O=C(CN1CCN(c2ccccn2)CC1)N1CCc2ccccc21` the figure was 1.6%.
With `COc1cc(OC)cc(C(=O)Nc2ccc(S(=O)(=O)Nc3cc(C)on3)cc2)c1` the figure was 20.2%.
Turning to `O=C(Nc1cccc(S(=O)(=O)Nc2ccc(Cl)cc2)c1)c1ccc2c(c1)OCCO2`, the inhibition is 44.7% (active).
In the case of `CCOC(=O)CN/C=C(\C#N)c1ccc(F)cc1` it was -0.6%; in that of `COc1ccc(OC)c(N=Cc2c(O)[nH]c3ccccc23)c1`, 22.7%; in that of `COc1ccccc1NC(=O)c1c(Br)cnn1C`, 25.4%.
On to `CC(C)C[C@@H](N)c1nnc(SCC(=O)c2ccc(Cl)cc2)o1`, for which the inhibition is 53.4% (active).
With `Cc1cc(NC(=O)CSc2nc3c(cc2C#N)CCCCC3)no1` the figure was -1.5%; with `c1ccc(Nc2nc(N3CCOCC3)c3ccccc3n2)cc1`, 22%; with `O=c1[nH]c(CN2CCOCC2)nc2cc(Cl)ccc12`, 4.9%.
With `CCN(CC)S(=O)(=O)c1ccc2nc(COC(=O)c3n[nH]c4ccccc34)[nH]c2c1` the figure was 19.1%.
With `O=C(CP(=O)(c1ccccc1)c1ccccc1)N1CCOCC1` the figure was 6.3%.
Turning to `Cc1ccc(-c2csc(NC(=O)c3cnccn3)n2)cc1C`, the inhibition is 15.5%.
In the case of `Cn1c(CCCOc2ccc(Cl)cc2Cl)n[nH]c1=S` it was 9.7%.
As for `Cc1ccc(OCCCn2c(=O)oc3ccccc32)cc1`, the inhibition was 16.3%.
For the compound `Cc1cc(C(=O)CSc2nc(N)cc(=O)[nH]2)c(C)n1CCc1ccc(Cl)cc1`, the inhibition was 43.7% (active).
In the case of `CCn1c2ccccc2c2cc(NC(=O)COC(=O)c3cc(S(=O)(=O)N4CCCCC4)ccc3Cl)ccc21` it was 4%.
For `O=C(Nc1ccc(CSc2ccccc2)cc1)c1ccc(CN2CCOCC2)cc1`, the inhibition was 72.7% (active).
In the case of `COc1ccc(C(=O)CSc2nnc(-c3ccco3)o2)cc1` it was 2.9%; in that of `O=C(OCC(=O)c1cccs1)c1ccc([N+](=O)[O-])o1`, 0.6%; in that of `COc1ccc2oc(C)c(NC(C)=O)c2c1`, 4.1%.
In the case of `CC(=O)NC(Cc1ccc(F)c(F)c1)C(=O)NC1CCN(c2nnnn2-c2ccccc2)CC1` (stereo unspecified), the inhibition is 10.3%.
In the case of `COc1ccc(-c2cn3ccsc3n2)cc1` it was 28.9%.
In the case of `Cc1ccc(CNC(=O)c2cccnc2Cl)cc1` it was 3.5%; in that of `Cn1ccc(=NC=C(C#N)C#N)c2ccccc21`, 1.3%; in that of `CS(=O)(=O)N(Cc1ccccc1Cl)c1ccc(C(=O)NCc2cccnc2)cc1`, -0.3%.
With `Cn1c(-c2ccc(C(=O)c3ccccc3)s2)nc2ccccc21` the figure was 49.1% (active); with `O=C(COC(=O)CCc1ccc(S(=O)(=O)N2CCOCC2)cc1)Nc1cccc(Cl)c1`, -7.6%.
As for `COc1ccc(NS(=O)(=O)c2ccc(NC(=O)c3ccc(N(C)S(C)(=O)=O)cc3)cc2)cc1`, the inhibition was 60.1% (active).

In general, inhibition refers to the change of the read-out against control, counted positive when it falls.
